Compound activity deposited in PubChem by National Center for Advancing Translational Sciences (NCATS).
Shown is part of a subset that was picked to be rich in hits.
HTT-AS act – activates huntingtin-antisense promoter activity | AID 1508624 | actives 0.24% (n = 48,000) | Potency, µM (doses to about 57.5 µM), hits mostly activators | HEK293 HTT-AS promoter firefly luciferase reporter, 24 h; response scale: percent change from vehicle, -100% = no light; further: nearly all actives have a fitted effect of over 55% in size
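Firefly luciferase signal from promoter-reporter HEK293 cells was scaled between vehicle (0%) and zero RLU (-100%). Compounds were tested at final concentrations of up to 57.5 uM over 24 h at 37 degrees C. PTC124 at 50 uM final served as control inhibitor.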
NTMT1 inhibitor – blocks human N-terminal methyltransferase 1 activity. Potency, µM (doses to about 114 µM), actives largely listed as inhibitors. NTMT1 MTase-Glo SAH luminescence, purified enzyme. Q9BV86. actives 2.5% (n = 59,000); further: nearly all actives have a fitted effect of over 65% in size
Target sequence (Q9BV86 whole entry, looked up): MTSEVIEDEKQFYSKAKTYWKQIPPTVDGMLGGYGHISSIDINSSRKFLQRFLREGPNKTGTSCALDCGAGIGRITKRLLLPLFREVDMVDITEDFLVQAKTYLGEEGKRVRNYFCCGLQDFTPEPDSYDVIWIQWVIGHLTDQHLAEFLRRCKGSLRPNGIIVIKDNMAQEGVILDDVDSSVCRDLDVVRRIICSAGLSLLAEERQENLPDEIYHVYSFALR
HTT prom inh – inhibitors of huntingtin promoter activity; Potency, µM (doses to about 57.5 µM), most hits filed as inhibitors; actives 0.93% (n = 48,000); AID 1508623; HEK293 HTT promoter firefly luciferase reporter, 24 h; further: nearly all actives have a fitted effect of over 50% in size
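HEK293 Fluc reporter, 2,500 cells/well, 24 h pre-culture; cpds up to 57.5 uM final, 24 h 37 degrees C; Dual-Glo, 10 min RT; normalized vehicle = 0%, zero RLU = -100%.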
CLK4 inh-1 – confirmation of human CLK4 kinase inhibitors, SAR round 2. Potency, µM (highest dose often 76.9 µM), most hits filed as inhibitors. actives 90% (n = 90). recombinant Clk4, Kinase-Glo ATP luminescence, 4.5 h. AID 493204. shares compounds with NTMT1 inhibitor
CLK4 inh-2 – inhibitors of human CLK4 kinase, SAR round 2 | Reaction Biology kinase assay, 10 uM ATP | AID 504421 | shares compounds with NTMT1 inhibitor | actives 100% (n = 65) | Potency, µM, usual class: inhibitors; calls by dose curve
DYRK1A inh – DYRK1A kinase inhibition | actives 90% (n = 65) | Reaction Biology kinase assay, 10 uM ATP | AID 504424 | shares compounds with NTMT1 inhibitor | Potency, µM, usual class: inhibitors;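 active means compounds that showed inhibition of Dyrk1a and received a fitted potency; inactive means compounds that showed no inhibition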
CLK2 RBC – inhibitors of human CLK2 kinase; Potency, µM, hits mostly inhibitors; shares compounds with NTMT1 inhibitor; AID 504427; Reaction Biology kinase assay, 10 uM ATP; actives 90% (n = 65);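 active means compound that inhibits Clk2 kinase in the dose series, with an IC50 potency reported; inactive means no inhibition seen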
CLK3 inh – blocks human CLK3 kinase activity; shares compounds with NTMT1 inhibitor; recombinant CLK3 kinase assay, 10 uM ATP; actives 40% (n = 65); Potency, µM, usual class: inhibitors;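 active means compounds that inhibited Clk3 enough in the ten-dose series to give a half-maximal potency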
DYRK1B RBC – DYRK1B kinase inhibition; actives 80% (n = 65); AID 504429; Potency, µM, most hits filed as inhibitors; shares compounds with NTMT1 inhibitor; Recombinant Dyrk1b kinase assay, 10 uM ATP;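 active means compounds whose dose response shows an inhibitor phenotype against the kinase Dyrk1b; inactive means compounds showing no inhibitor phenotype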
CLK1 inh – inhibitors of human CLK1 kinase | actives 90% (n = 65) | Potency, µM, actives largely listed as inhibitors | AID 504430 | recombinant Clk1 kinase assay, 10 uM ATP | shares compounds with NTMT1 inhibitor;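 active means compounds that block the splicing kinase Clk1 enough to give a fitted half-inhibition concentration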
Sfp PPTase inh – inhibitors of Bacillus subtilis Sfp PPTase, optimization followup; shares compounds with NTMT1 inhibitor; purified Sfp PPTase enzyme activity, qHTS; Potency, µM (series often up to 114 µM), most hits filed as inhibitors; actives 78% (n = 230)
HM489 growth – reduces growth of B. subtilis HM489 strain. shares compounds with NTMT1 inhibitor. B. subtilis HM489 (acpS-) growth, BacTiter-Glo, 5 h. Potency, µM (highest dose often 114 µM), hits mostly inhibitors. actives 50% (n = 220). AID 540353
Sfp gel opt – inhibitors of Bacillus subtilis Sfp PPTase, gel-based followup. shares compounds with NTMT1 inhibitor. purified Sfp PPTase, gel-based product detection. Potency, µM (titrated, usually from 250 µM), most hits filed as inhibitors. actives 54% (n = 220). AID 540355
Sfp gel – inhibits B. subtilis Sfp PPTase in gel-based assay. purified Sfp PPTase, gel-based product detection. AID 602362. shares compounds with NTMT1 inhibitor. actives 90% (n = 45). Potency, µM (doses to about 250 µM), usual class: inhibitors
Sfp inh SAR2 – inhibitors of Bacillus subtilis Sfp PPTase, SAR round 2; shares compounds with NTMT1 inhibitor; purified Sfp enzyme, PPTase activity, qHTS; Potency, µM (top dose mostly 57.1 µM), most hits filed as inhibitors; actives 87% (n = 230); AID 602370
hGST A1-1 inh – counter-screen for Sfp PPTase inhibitors: hGST A1-1 inhibition | shares compounds with NTMT1 inhibitor | hGST A1-1 enzyme activity counter-screen, qHTS | Potency, µM (series often up to 114 µM), hits mostly inhibitors | 55 tested, under 10 active
HSD17B4 inh – counter-screen for HPGD inhibitors: human HSD17B4 inhibition. shares compounds with NTMT1 inhibitor. purified HSD17B4, estradiol/NAD+, NADH fluorescence. Potency, µM (highest dose often 57.1 µM), most hits filed as inhibitors. actives 10% (n = 230). AID 743187
ALDH1A1 counter – inhibits human ALDH1A1, off-target for HPGD inhibitors; Potency, µM (titrated, usually from 57.1 µM), actives largely listed as inhibitors; recombinant ALDH1A1, NADH fluorescence, propionaldehyde/NAD+; shares compounds with NTMT1 inhibitor; actives 93% (n = 230)
Target sequence (P00352 whole entry, looked up): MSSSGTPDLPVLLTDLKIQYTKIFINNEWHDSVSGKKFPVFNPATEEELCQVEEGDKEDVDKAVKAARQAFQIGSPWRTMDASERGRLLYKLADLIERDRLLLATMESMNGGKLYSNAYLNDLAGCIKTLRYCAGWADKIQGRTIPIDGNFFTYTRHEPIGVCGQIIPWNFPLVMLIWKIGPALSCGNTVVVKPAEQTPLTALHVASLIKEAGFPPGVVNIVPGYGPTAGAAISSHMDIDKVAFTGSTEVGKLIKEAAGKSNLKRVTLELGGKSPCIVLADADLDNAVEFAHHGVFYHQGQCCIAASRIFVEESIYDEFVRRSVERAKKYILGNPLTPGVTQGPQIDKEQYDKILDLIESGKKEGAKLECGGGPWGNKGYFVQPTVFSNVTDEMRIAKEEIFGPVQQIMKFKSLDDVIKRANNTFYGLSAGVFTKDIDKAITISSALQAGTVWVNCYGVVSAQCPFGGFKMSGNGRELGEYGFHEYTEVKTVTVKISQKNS
NNMT inh – blocks human NNMT methyltransferase | shares compounds with NTMT1 inhibitor | actives 10% (n = 120) | AID 1645878 | NNMT MTase-Glo luminescence, SAH detection | Potency, µM (series often up to 57.1 µM), most hits filed as inhibitors
Of the large screens only hits and unclear results are named; the others gave an inactive call (follow-up assays come after a bar, where shown). Unless noted, the call rests on the fitted dose curve; in most records, active means well fitted curve in the direction sought with a large enough effect; inconclusive means small, poorly fitted or top-dose-only effect, or another doubt; inactive means no such curve, though single readings can be large; an effect the other way counts as inactive or inconclusive.

Cc1cc(-c2ncc(CC(=O)Nc3ccc(-c4cnccn4)cn3)cc2C)ccn1	none | NNMT inh inconclusive
CC(C)(C)c1cc(Br)cc([C@H](CC(=O)O)NC(=O)CNC(=O)c2cc(O)cc(NC3=NCC(O)CN3)c2)c1 (stereo not given in full)	none (no result: HTT-AS act, HTT prom inh)
OCCCNc1cc(-c2ccnc(Nc3cccc(Cl)c3)n2)ccn1	NTMT1 inhibitor 4.5µM, HTT prom inh inconclusive | NNMT inh 25µM
CCc1ccc(CNC(=O)c2c(C)oc3ncnc(N4CCOCC4)c23)cc1	HTT prom inh inconclusive
Cn1c(CNc2cccc(C(=O)NCc3ccccc3C(F)(F)F)c2)nnc1-c1ccncc1	none (no result: HTT-AS act, HTT prom inh)
OCc1ccc(-c2ccc3ncnc(N4CCOCC4)c3c2)o1	none (no result: HTT-AS act, HTT prom inh) | CLK4 inh-1 0.52µM | CLK4 inh-2 1.1 | DYRK1A inh 15µM | CLK2 RBC 14µM | CLK3 inh inactive | DYRK1B RBC 15µM | CLK1 inh 5.3µM
CCCC1(CCC)CCC2(CCN(CCCN(CC)CC)C2)CC1	NTMT1 inhibitor 22µM (no result: HTT-AS act, HTT prom inh) | NNMT inh inactive
CN(C)CCCOc1ccc(-c2ccc3ncc4c(c3c2)n(C2CCOCC2)c(=O)n4C)cn1	none (no result: HTT-AS act, HTT prom inh)
C=C1C(=O)O[C@H]2C3=C(C)CCC[C@]3(C)C(=O)C[C@@H]12	none (no result: HTT-AS act, HTT prom inh)
N#Cc1cccc(CSc2nc3ncc(Br)cc3[nH]2)c1	none (no result: HTT-AS act, HTT prom inh)
Cc1cc(C)nc(NC(=S)N2CCN(c3nccc(C(F)(F)F)n3)CC2)c1	NTMT1 inhibitor inconclusive (no result: HTT-AS act, HTT prom inh) | Sfp PPTase inh 2.1µM | HM489 growth inconclusive | Sfp gel opt 3.2µM | Sfp inh SAR2 1.1µM | HSD17B4 inh inconclusive | ALDH1A1 counter 17µM
CN1C(=O)CCc2cc(S(=O)(=O)Nc3ccc(Cl)c(Cl)c3)ccc21	none (no result: HTT-AS act, HTT prom inh)
N#Cc1nc(NCCCO)nc(Nc2ccccc2)n1	none (no result: HTT-AS act, HTT prom inh)
CC(C)C[C@@H]1NC(=O)[C@@H](Cc2ccccc2)NC(=O)C(CCCCCC(=O)C2CO2)NC(=O)[C@@H]2CCCCN2C1=O (stereo not given in full)	none (no result: HTT-AS act, HTT prom inh)
CCN1CCN(Cc2ccc(Nc3ncc(F)c(-c4cc(F)c5nc(C)n(C(C)C)c5c4)n3)nc2)CC1	NTMT1 inhibitor 10µM (no result: HTT-AS act, HTT prom inh) | NNMT inh inconclusive
CC(=O)c1ccc(O[C@@H]2OC[C@@H](O)[C@H](O)[C@H]2O[C@]2(CO)O[C@H](CO)[C@@H](O)[C@@H]2O)c(O)c1	none (no result: HTT-AS act, HTT prom inh)
COc1ccnc(NC(=S)N2CCN(c3cccc(Cl)c3Cl)CC2)c1	NTMT1 inhibitor inconclusive (no result: HTT-AS act, HTT prom inh) | Sfp PPTase inh 5.9µM | HM489 growth 5.9µM | Sfp gel opt 7.9µM | Sfp gel inconclusive | Sfp inh SAR2 1µM | hGST A1-1 inh inactive | HSD17B4 inh inactive | ALDH1A1 counter 3.8µM
N#Cc1cccc(CN2CCC(N(Cc3cccnc3)C(=O)Nc3ccccc3-c3ccccc3)CC2)c1	none (no result: HTT-AS act, HTT prom inh)
Cc1nnc(-c2cnn(C)c2)n1CCCn1ccnc1	none (no result: HTT-AS act, HTT prom inh)
COCCCNCC1COc2ccccc2O1 (stereo not given)	none (no result: HTT-AS act, HTT prom inh)
O=C(O)c1cc(N(Cc2ccc(C3CCCCC3)cc2)C(=O)c2ccc(Oc3ccccc3)cc2)ccc1O	NTMT1 inhibitor 32µM (no result: HTT-AS act, HTT prom inh) | NNMT inh inactive
COC(=O)[C@H](c1ccccc1Cl)N1CCC2SC(=O)C=C2C1 (stereo not given in full)	none (no result: HTT-AS act, HTT prom inh)
Cc1ccc(-n2ncc3c(N4CCN(C)CC4)ncnc32)cc1	HTT prom inh inconclusive
Cc1cc(C)c(NC(=O)Cn2nc(-c3ccncc3)ccc2=O)c(C)c1	none
COc1ccc(-c2cc3c(C)nc(N)nc3n(C3CCC(OCCO)CC3)c2=O)cn1 (stereo not given)	HTT prom inh inconclusive | NNMT inh inconclusive
Cc1cc(C)nc(NC(=S)N2CCN(c3ncnc4sccc34)CC2)c1	none (no result: HTT-AS act, HTT prom inh) | Sfp PPTase inh 5.9µM | HM489 growth inconclusive | Sfp gel opt 40µM | Sfp inh SAR2 1.8µM | HSD17B4 inh inactive | ALDH1A1 counter 9.6µM
COc1ccc(C(=O)N(Cc2ccccc2)Cc2ccccc2)c(O)c1	none (no result: HTT-AS act, HTT prom inh)
CC(=O)Nc1sc2cnccc2c1-c1nc2ccccc2s1	none (no result: HTT-AS act, HTT prom inh)
